# Experimental data as given in PubChem BioAssay (NCI).
# Compounds without any hit were thinned out: in the full panel of roughly 83,000, 20% have a hit.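 Negative percent growth values reflect cell death: -40 means 40% of the cells present at the start died, and -100 means all died.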 A number with no mark means an inactive call. Active and inactive are the calls of the source. Rule for the calls: active = growth percent below 10; inactive = the rest.
# How the values were obtained:
# Experiment in all cases: NCI-60 one-dose screen, 48 h (100 = growth as untreated, 0 = no growth, -100 = all killed)
# Conditions in all cases: 10 µM unless noted
# NCI-H23 lung = system: NCI-H23 lung
# NCI-H226 lung = system: NCI-H226 lung
# NCI-H322M lung = system: NCI-H322M lung
# HOP-62 NSCLC = system: HOP-62 NSCLC
# NCI-H460 lung = system: NCI-H460 lung
# HOP-92 NSCLC = system: HOP-92 NSCLC
# NCI-H522 lung = system: NCI-H522 lung
# A549/ATCC NSCLC = system: A549/ATCC NSCLC
# 786-0 renal = system: 786-0 renal
# COLO 205 colon = system: COLO 205 colon
# DU-145 prostate = system: DU-145 prostate
# K-562 leukemia = system: K-562 leukemia
# MALME-3M melanoma = system: MALME-3M melanoma
# MDA-MB-231 breast = system: MDA-MB-231 breast
# RXF 393 renal = system: RXF 393 renal
# SF-268 CNS = system: SF-268 CNS
# SF-295 CNS = system: SF-295 CNS
# SF-539 CNS = system: SF-539 CNS
# UACC-257 melanoma = system: UACC-257 melanoma
# M14 melanoma = system: M14 melanoma
SMILES,growth (NCI-H23 lung),growth (NCI-H226 lung),growth (NCI-H322M lung),growth (HOP-62 NSCLC),growth (NCI-H460 lung),growth (HOP-92 NSCLC),growth (NCI-H522 lung),growth (A549/ATCC NSCLC) [%],growth (786-0 renal),growth (COLO 205 colon),growth (DU-145 prostate),growth (K-562 leukemia),growth (MALME-3M melanoma),growth (MDA-MB-231 breast),growth (RXF 393 renal),growth (SF-268 CNS),growth (SF-295 CNS),growth (SF-539 CNS),growth (UACC-257 melanoma),growth (M14 melanoma)
COc1cc(C2CC(c3ccc(N(C)C)cc3)=NN2C(C)=O)cc(OC)c1OC (stereo not given),31.2%,79.6%,44.2%,47.8%,10.8%,60.7%,-5.66% (active),51.2,24.1%,19.2%,2.14% (active),17.6%,37.9%,56.3%,-17.7% (active),35%,12.1%,-21.4% (active),56.5%,19.4%
CCOC(=O)c1cn2ncnc(Oc3ccc(NC(=O)NCCN(CC)CC)c(Cl)c3)c2c1C,76.6%,91.5%,98.7%,84.2%,104%,41.5%,72.9%,91.5,72%,57.2%,90.5%,-9.77% (active),22.3%,59.8%,41%,65%,92%,50.7%,-41.7% (active),-64.4% (active)
NS(=O)(=O)c1ccc(N=Nc2ccc(-c3nn4cc(-c5ccccc5)nc4s3)cc2)cc1,97.1%,99.9%,103%,83%,113%,105%,89.9%,96.9,94.6%,100%,108%,93.5%,105%,107%,111%,101%,96.5%,97.6%,99.8%,96.6%
O=C(N/N=C/c1c(Cl)cccc1Cl)c1ccc(C(F)(F)F)nc1Nc1cccc(C(F)(F)F)c1,-10.6% (active),14.2%,1.62% (active),28.2%,7.11% (active),7.35% (active),-3.43% (active),18.6,8.61% (active),-15.4% (active),11.4%,-7.07% (active),5.8% (active),11.3%,40.8%,-2.71% (active),13.7%,1.63% (active),7.6% (active),23.6%
CCc1ccc(Oc2c(-c3ccc(OCc4ccc(Cl)cc4)cc3O)n[nH]c2C(F)(F)F)cc1,3.59% (active),24.8%,35.3%,57.5%,3.21% (active),-17.2% (active),-22.9% (active),33.5,64.4%,95.7%,15%,3.36% (active),-28.3% (active),27.6%,65%,30%,88.1%,56.6%,6.85% (active),30.5%
Cc1ccc(-c2nc(N3CCN(C(=O)Nc4ccc(Cl)c(C(F)(F)F)c4)CC3)c3ccccc3n2)cc1,78.1%,78.7%,64.3%,79.2%,81.1%,82%,69.9%,64,81.3%,89.6%,86.6%,44.9%,105%,61.3%,68%,58.1%,78.2%,87%,90.1%,73.8%
CN1CCN(c2ccc(-c3cc4c(Nc5ccc(F)c(Cl)c5)ncnn4c3)cn2)CC1,102%,97.7%,74.7%,106%,16.1%,107%,98.6%,85.2,100%,105%,58.1%,11.7%,50.3%,77.3%,101%,98.7%,103%,68%,105%,83.8%
O=c1[nH]c2c(ccc3cnccc32)c2c1CCC2,-64.6% (active),-6.54% (active),-11.7% (active),-3.9% (active),-4.19% (active),-17.1% (active),-33.6% (active),14.9,12.6%,-77.4% (active),-9.29% (active),14.6%,-59.2% (active),2.78% (active),-53.8% (active),-17.7% (active),-47.2% (active),-59.7% (active),6.08% (active),-77% (active)
